# Screening results as filed in PubChem BioAssay.
# A selection: hits, their analogues and other compounds. The true share with any hit is near 19%.
# HT1080NT lethal: qHTS for induction of synthetic lethality in tumor cells producing 2HG: qHTS for the HT-1080-NT fibrosarcoma cell line; HT-1080-NT fibrosarcoma viability, CellTiter-Glo ATP luminescence, 48 h; Potency, µM (highest dose often 46.1 µM), actives largely listed as cytotoxic; hit rate 1.6% among 360,000; AID 686970, 2013;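 further: NT is the 2HG producing partner of a matched IDH1 knockdown line; nearly all actives have a fitted effect of over 55% in size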
#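 Viability of the 2HG-overproducing fibrosarcoma line after 48 hours of compound exposure at 37 degrees C was determined by luminescence with CellTiter-Glo, and concentration-effect curves were then fitted and categorized.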
# DT40 TDP1 CPT: qHTS for Inhibitors of human tyrosyl-DNA phosphodiesterase 1 (TDP1): qHTS in cells in presence of CPT; chicken DT40 Tdp1-/-;hTDP1 cells + 20 nM CPT, ATP luminescence, 48 h; Potency, µM (doses to about 46.2 µM), actives largely listed as inhibitors; hit rate 12% among 420,000; AID 686979, 2013; further: nearly all actives have a fitted effect of over 55% in size
#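 Chicken DT40 Tdp1-/- cells stably complemented with human TDP1 were seeded at 400 cells/well in medium containing 20 nM camptothecin, exposed to pin-transferred compounds, and grown at 37 °C for at least 48 hr. Viability was read as ATP luminescence.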
# IL1B secr inh: qHTS for Inhibitors of Inflammasome Signaling: IL-1-beta AlphaLISA Primary Screen | hit rate 4.7% among 360,000 | THP-1 LPS/ATP IL-1B secretion, AlphaLISA, 16 h; hits give low values | activity change, % at 57.5 µM; in the data active means activity change below about -50%; inconclusive means mostly about -30% to -49%
#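 Secreted IL-1B measured by AlphaLISA bead assay after 16 h compound exposure of THP-1 cells; compounds (final up to 57.5 uM) added 1 h before LPS (250 ng/mL) and ATP (1.25 mM) stimulation; lower signal means less secretion.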
# uPA surface inh: qHTS for Inhibitors of Cell Surface uPA Generation | cell surface uPA generation assay, qHTS | Potency, µM (doses to about 38.3 µM), usual class: inhibitors | hit rate 0.31% among 330,000; active means well fitted inhibition curve with a large enough effect; inconclusive means small, poorly fitted or top-dose-only effect; inactive means no such curve, though single readings can be large or run the other way; tested in mouse RAW 264.7 cells; further: nearly all actives have a fitted effect of over 55% in size
# DT40 TDP1 no CPT: qHTS for Inhibitors of human tyrosyl-DNA phosphodiesterase 1 (TDP1): qHTS in cells in absence of CPT | DT40 Tdp1-/- hTDP1 cells, no CPT, ATP luminescence, 48 h | Potency, µM (doses to about 46.2 µM), hits mostly inhibitors | hit rate 15% among 420,000 | AID 686978, 2013; further: nearly all actives have a fitted effect of over 55% in size
#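 Growth of hTDP1-complemented DT40 Tdp1-knockout cells is measured by ATP luminescence after at least 48 hr compound exposure at 37 °C, with DMSO substituting for the 20 nM CPT used in the parallel screen.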
# HT1080 IDH1KD tx: qHTS for induction of synthetic lethality in tumor cells producing 2HG: qHTS for the HT-1080-IDH1KD cell line; HT-1080 IDH1 knockdown viability, ATP luminescence, 48 h; Potency, µM (doses to about 46.1 µM), hits mostly cytotoxic; hit rate 2% among 360,000; AID 686971, 2013
#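 In this qHTS, HT-1080 cells depleted of IDH1 are exposed for 48 h at 37 °C to compound titrations. Toxicity is scored from CellTiter-Glo luminescence, with DMSO as full viability and medium alone as none.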
# A number is an active result; – = inactive; ? = inconclusive; · = no result shown; [ ] = dose if it differs, or a comment. Unless noted, the call rests on the fitted dose curve; in most records, active means well fitted curve in the direction sought with a large enough effect; inconclusive means small, poorly fitted or top-dose-only effect, or another doubt; inactive means no such curve, though single readings can be large; an effect the other way counts as inactive or inconclusive.
SMILES,HT1080NT lethal,DT40 TDP1 CPT,IL1B secr inh,uPA surface inh,DT40 TDP1 no CPT,HT1080 IDH1KD tx
COC(=O)[C@]12CCCCC=C1N(Cc1cccc3ccccc13)C(=O)[C@H](CC(=O)NCCCN1CCCC1=O)C2,–,?,–,·,16µM,–
CC(=O)c1ccccc1OCc1ccc(S(=O)(=O)Cc2ccccc2)cc1,–,26µM,-60,–,21µM,–
O=C(Nc1ccc(S(=O)(=O)C(F)F)cc1)c1cccc(S(=O)(=O)N2CCOCC2)c1,–,?,?,–,15µM,–
CCOc1ccc(CN(C)C(=O)CNC(=O)Cc2cccc3ccccc23)cc1,–,?,–,–,23.1µM,–
CN(C1CCCCC1)S(=O)(=O)c1ccc(NC(=O)C2CCCCC2)cc1,–[9.24 µM],16µM,–,·,21µM,?
Cc1cccn2c(=O)c(-c3nnn[nH]3)cnc12,·,–,·,·,–,·
COc1cc2[nH]c(C(=O)N3CCc4ccccc4C3)cc2c(OC)c1OC,–,?,·,–,14.6µM,?
CCOC(=O)c1csc(-c2csc(CCNC(=O)c3ccccc3)n2)n1,–,?,–,·,?,–
O=C(CCS(=O)(=O)c1nc(-c2ccc3c(c2)OCO3)cc(C(F)(F)F)n1)Nc1ccc(Br)cc1,·,4.11µM,·,·,3.26µM,·
CC(=O)NCCNc1nc2cc(-c3cnn(CCC(C)C)c3)sc2c(=O)n1C,–,?,–,·,?,–
COc1ccc(CCN2C(=O)CS/C2=N\NC(=O)c2ccc(C(C)(C)C)cc2)cc1OC,–,?,–,–,15µM,–
S=C(NC1CC1)N1CCN(c2ccc(Cl)cc2)CC1,–,14.6µM,–,–,?,–
C/C(=N/NC(=O)c1cccc(C)c1)c1c(O)cc(C)oc1=O,–,?,–,–,23µM,–
Cc1ccc(/C=C/C(=O)N2CCCN(C(=O)/C=C/c3ccc(C)cc3)CC2)cc1,–,?,–,–,15µM,–
CCN(CC)C1CCN(C(=O)c2ccc(OC3CCN(C(=O)CCOC)CC3)cc2)C1 (configuration not stated),–,–,–,·,–,–
CC(C)OCCc1cccc[n+]1[O-],?,–,–,·,–,–
COc1cccc(-c2nnc(NC(=O)C3CCCCC3)o2)c1,–,–,–,–,?,–
Cc1cc(C)c(CN2CCN(C(=O)Cn3cnc4c(OCc5ccccc5)ncnc43)CC2)c(C)c1,?,8.2µM,–,?,2.6µM,?
Cc1nn(Cc2c(F)c(F)c(F)c(F)c2F)c(C)c1NC(=O)c1nn(C)cc1[N+](=O)[O-],–,?,–,–,–,–
COc1ccc(CNC(=O)C2CC(c3ccc(OC)cc3)=NO2)cc1 (configuration not stated),–,?,–,–,–,–
COc1ccc(OC)c(-c2csc(NC(=O)Cc3ccccc3OC)n2)c1,–,–,?,·,?,–
CCOC(=O)c1ccccc1NC(=O)CN1C(=O)NC(C)(CCc2ccccc2)C1=O (configuration not stated),–,?,–,–,?,?
COc1ccc([C@H]2CC(=O)C=C(c3ccc4ncccc4c3)C2)cc1OC,–,?,?,–,21µM,–
O=C(Nc1ccccc1)c1nnsc1S(=O)c1ccc(Cl)cc1 (configuration not stated),?,0.58µM,-107,–,0.82µM,–[9.24 µM]
CC(C)(C)c1ccc(NC(=O)COc2ccc(-n3ccnc3)cc2)cc1,–,15µM,–,–,16µM,?
SMILES,HT1080NT lethal,DT40 TDP1 CPT,IL1B secr inh,uPA surface inh,DT40 TDP1 no CPT,HT1080 IDH1KD tx
CCOC(=O)c1cc(-c2ccc(C)cc2)n(CCC(=O)NC(C)CC)c1C (configuration not stated),–,?,–,–,?,–
CC(C)N(Cc1nc(COc2ccccc2)no1)Cc1nccn1C,–,–,–,–,–,–
Cc1cccc(NC(=O)Cc2nc(-c3c[nH]c(C(=O)N4CCCC4)c3)cs2)c1,–,?,–,–,?,–
Cc1ccc(OC(=O)CSc2nnc(-c3ccc4c(c3)OCO4)o2)c(C)c1,·,–,·,·,–,·
CN(C)CCN(C)Cc1ccccc1Sc1cccc2ccccc12,?,9.2µM,-105,–,8.2µM,?
O=C(c1ccc(Cl)cc1)c1ccc(OCC(O)CN2CCOCC2)cc1 (configuration not stated),–,23.1µM,–,–,16.4µM,–
C/C(=N/Nc1ccnc2cc(Cl)ccc12)c1ccc(O)cc1,–,?,-54.2,?,?,–
CCN(CC)CCNC(=O)C(=O)NCC(c1cccnc1)N1CCN(c2ccc(F)cc2)CC1 (configuration not stated),·,–,·,·,?,·
COC(=O)c1ccc(CNC(=O)c2ccccc2C(=O)NCC2(CBr)OCCO2)cc1,–,–,–,·,–,–
COC(=O)C1=C(C)N(Cc2ccccc2)C(=O)N[C@H]1c1ccccc1,–,?,–,–,–,–
O=C(Nc1cc(S(=O)(=O)N2CCCCC2)ccc1Cl)c1ccc(F)cc1,–,–,–,–,–,–
